The campaign covered roughly 69,000 compounds. About 8,600 (12%) showed an effect of 50% or more. This is one part of a sample in which strong results are shown more often than they occur.
System: Plasmodium berghei
Experiment: Screen against P. berghei liver stage (PbLuc), transformed with Luciferase, at 10uM
Assay type: functional, HepG2
Conditions: tested at 10 uM

SMILES	INHIBITION [%]
Cn1c(CCNc2nccnc2C#N)nc2ccc(F)cc21	67.3
Cc1nn(C)cc1-c1cncn1CCN(C)C1CCCC1	-25.3
CCC(C)NC(=O)Nc1cccc(OCC#N)c1 (centres undefined)	5.29
Cc1cnccc1-n1nc(C(C)C)nc1CCc1cnccn1	-3.12
Cc1cccc(C(C)(C)NC(=O)CCS(C)(=O)=O)c1	51
COCCOc1ccnc(-c2noc([C@@H]3CCCN3CC(C)(C)C)n2)c1	53.2
CCn1c(Cn2cncn2)nnc1C1CCN(C2CCNCC2)CC1	-3.51
CC(C)c1noc(CCCC(=O)NCC2CCS(=O)(=O)C2)n1 (centres undefined)	21.6
COc1cc(C)cc(C(C(=O)O)N(C)CCN2CCCC2)c1OC (centres undefined)	28
COc1ccc(C2=CCN(C(=O)C3CCC3)CC2)cc1	-6.44
COCCCNC1N=C(n2nc(C)cc2C)Nc2sc3c(c21)CCCC3 (centres undefined)	88.8
c1cncc(OCC2CC3(CCN(CC4CC4)CC3)CO2)c1 (centres undefined)	13.7
Cn1cc(C2CCCN2Cc2csc(C3CCCC3)n2)cn1 (centres undefined)	42
Cc1cc(CN(C)Cc2ccccc2N2CCCCC2)n[nH]1	20.2
CC(O)CN1CCN(C(=O)c2cnc(OC(C)C)c(Cl)c2)CC1 (centres undefined)	40.5
Cc1ncsc1C(=O)N1CCCC(CO)(CC2CC2)C1 (centres undefined)	29.4
Cc1nc(C2CCCN(S(C)(=O)=O)C2)sc1Br (centres undefined)	-7.66
CN(C)C(=O)[C@H]1C[C@H]2CN(CCc3ccccc3)C[C@@H]1O2	66
CCOc1ncccc1NC(=O)NCC(C)O (centres undefined)	-1.14
CC(C)n1cc(CN2CCCN(C(=O)CC3CCCO3)CC2)cn1 (centres undefined)	-4.94
Cc1cc(C(=O)NCc2cccs2)nc(N2CCCC2)n1	-2.28
Cc1cnn(C2CN(CC(=O)N(C)Cc3cccs3)C2)c1	52.2

SMILES	INHIBITION [%]
Cn1ccnc1CNC(=O)c1ccnc(C2CCNCC2)c1	-12.4
CN1CC(C(=O)N2CCC(Oc3ccccc3Cl)CC2)CC1=O (centres undefined)	35.5
CCOc1cc(NC(=O)N2CCC(c3nnc[nH]3)CC2)ccc1C	56.6
COC(=O)Cn1c(C)cc(=O)n2nc(-c3cccs3)nc12	29.2
CC(C)c1noc(CCCC(=O)NC(C)c2ccccn2)n1 (centres undefined)	-30.6
CCCS(=O)(=O)c1ccc(N2CCC(Cc3ccccc3)CC2)nn1	23.7
COCCN1CCN(c2cccc(C)n2)Cc2ccc(C)nc21	53.9
O=C(NC[C@H]1OC[C@@H]2CN(Cc3ccco3)CC[C@@H]21)c1cscn1	-72
O=C1OCC(CO)N1Cc1cccc(Cl)c1F (centres undefined)	28.7
O=C(Nc1cccnc1)[C@H]1C[C@H]2CN(C(=O)NC3CCCC3)C[C@@H]1O2	9.67
CN1C(=O)CC(c2ccccc2)C12CCN(CC1CC1)CC2 (centres undefined)	-40.5
CCCOc1cc(C)ccc1NC(=O)N(C)Cc1cnn(C)c1	38.5
Cn1ncc(C(=O)O)c1C(=O)Nc1nc2ccc(Br)cc2s1	6.27
Cc1cccc(CN2CC[C@H]3CO[C@H](CNC(=O)N(C)C)[C@H]3C2)c1	-4.88
Cc1nc(N(C)C)nc(NCCc2cnccn2)c1C	27.4
Cc1ccc(F)c(S(=O)(=O)N2CCCC2c2ccncc2)c1 (centres undefined)	45.3
COc1cc(F)cc2sc(NC(=O)COCC3CCCO3)nc12 (centres undefined)	16.1
Cc1cc(N2CCC(N(C)C(=O)c3ccccc3)CC2)nc(C)n1	2.3
CC(C)c1noc(C2CCCN2S(=O)(=O)N2CCCCCC2)n1 (centres undefined)	-31.7
Cc1ncnc2c1CCN(C(=O)c1ccnnc1)CC2	60.1
NCC1Cc2cc(-c3nccc(N4CCC(O)CC4)n3)cc(F)c2O1 (centres undefined)	20.5
Cc1cc(CN2CCN(C(=O)NC(C)c3ccc(C)o3)CC2)on1 (centres undefined)	13.75

SMILES	INHIBITION [%]
Cc1ccc(CNCC2Cn3nncc3CO2)o1 (centres undefined)	43.9
CNC(=O)NC(=O)C(C)N1CCCc2cc(OC)ccc2C1 (centres undefined)	-25.1
COCCN1CCCC2(CCN(c3ncnc(C)c3C)C2)C1=O (centres undefined)	69.6
CC(=O)Nc1nc(C(=O)N2CCCC(n3ccnc3C)C2)cs1 (centres undefined)	0.411
Cc1[nH]c2cc(C3CCN(C(=O)c4ccccn4)CC3)nn2c(=O)c1C	29.55
N#Cc1ccc(NCCCOCC2CCCO2)c(F)c1 (centres undefined)	6.02
COCCNC(=O)N1CC(Cc2ccccc2F)C1	-20.6
Cc1cccc(CN2CC[C@@H]3[C@@H]2CCN3C(=O)Cc2cccs2)n1	42.1
COc1cccc(CN2CCCC(c3cc(C(N)=O)[nH]n3)C2)c1 (centres undefined)	-7.31
Cc1ccnc(NCc2cn3nc(C)sc3n2)n1	65.2
Cn1cc(C(=O)N[C@@H]2CN(CC3CCOCC3)[C@@H]3CCCO[C@@H]32)cn1	-14.4
O=c1c2c[nH]c(N3CCCC3)nc-2cn1CCc1ccc(Cl)cc1	15.1
CS(=O)(=O)c1ccc(NC(=O)NCCC2=CCCCC2)cc1	-165
Cc1nn(C)c2nc(N(CCN(C)C)C3CCCC3)sc12	53
C=C(C)CN1CCC(NC(=O)Nc2ccc(F)c(C(=O)NC)c2)CC1	52.6
Cc1ccc(NCCCNC(=O)C2CCCN(Cc3ccco3)C2)nc1 (centres undefined)	75.1
COCCOCC(C)NC(=O)COc1nn(C)c2nc(C)cc(C)c12 (centres undefined)	9.63
CCOCCn1nc(C2CCNCC2)n(Cc2ccccc2)c1=O	8.51
COc1ccc(CCNC(=O)C(C)Nc2cc(C)ccc2C)cc1 (centres undefined)	44.9
CCc1ccccc1NCc1nc2[nH]c(C)c(C)c(=O)n2n1	52.5
Cc1ccc(NC2CCN(C(=O)Cc3c(C)noc3C)CC2)nn1	28.38
Cc1nc(NCc2ccc(F)cc2)cc(C(=O)N2CCOCC2)n1	-10.1

SMILES	INHIBITION [%]
Cc1cnn(CCNCc2csc(-c3ccc(C(N)=O)cc3)n2)c1	43.6
CC/N=c1\nc(NCC)nc2n1C(O)(Nc1cccc(Cl)c1Cl)CS2 (centres undefined)	28.6
Cc1cc2ncc(CN(C)C)c(C3CCN(C)CC3)n2n1	16.771
CN(C)S(=O)(=O)N1CC[C@]2(C[C@H](OCc3ccncc3)CO2)C1	57.1
O=C(CCn1cncn1)N1C[C@@H]2CC[C@H]1CN(Cc1cccnc1)C2	14.3
CCc1nc(CN2CCCN(CC(O)c3ccccc3)CC2)no1 (centres undefined)	-11.4
COCCN1CCc2cc(C(=O)NC(C)C)c(NCC(C)C)nc2CC1	74.9
Cc1noc(-c2ccnc(Oc3ccc(CN4CCCC4)cc3F)c2)n1	87.4
CSc1ncccc1C(=O)N1C[C@@H]2CC[C@H]1CN(c1cnccn1)C2	0.139
OC(CNCCc1nnc2ccccn12)c1ccc(F)c(F)c1 (centres undefined)	-55.3
Cc1nnc(CN2CCOC(c3ccc(Cl)c(Cl)c3)C2)o1 (centres undefined)	15.9
Cc1ccsc1[C@@H]1CCN(C(=O)c2ccc(-c3cc[nH]n3)cc2)C[C@H]1O	16.1
COCc1nccc(C2CCCN(Cc3cccc(F)c3)C2)n1 (centres undefined)	20.9
CCc1nc(C2CCCN2C(=O)c2ccc3c(c2)nnn3CC)no1 (centres undefined)	2.61
CCc1ccc(-c2c(C)c(-c3cnn(C)c3)nc(N)c2C#N)o1	-7.7
CCc1nnc2n1CCN(Cc1cc(Cl)c3c(c1)OCCO3)C2	10.235
CC1CCN(C(=O)CN(Cc2ccco2)C2CC2)CC1	37
Cc1nc(C)n(C2CCCN(C(=O)c3cccc4cn[nH]c34)C2)n1 (centres undefined)	56
O[C@H]1[C@H](NCCc2ccccn2)c2ccccc2C12CCNCC2	28.7
O=c1[nH]c(CCN2CCCC2Cn2cccn2)nc2ccccc12 (centres undefined)	14.4
Cn1cnc2c(N3CCCC3)nc(C3CCN(CC4CC4)CC3)cc21	-14.4
O=S1(=O)CCC(N(Cc2nc3ccccc3o2)Cc2cccs2)C1 (centres undefined)	-32.5

SMILES	INHIBITION [%]
Cc1cnn(CC2CCCCN2C(=O)c2ccc(NC3CC3)nc2)c1 (centres undefined)	42.45
COc1cccc(-c2n[nH]cc2-c2nc(CC3CCN(C)CC3)no2)c1	59.7
CC(=O)N1CCc2[nH]nc(C(=O)N3CC=CC3)c2C1	23.1
CC(=O)N1Cc2ccnn2CC(C(=O)NCc2cccnc2)C1 (centres undefined)	46.6
CCc1ccc(C(=O)N2CCN(c3nc(C)cc(OC)n3)CC2)o1	19.2
Cc1nn(C)c(C)c1CC(=O)NCc1ccnc(OC2CCCC2)c1	25.3
NC(=O)CN1CCCN(C(=O)Cc2ccc(F)cc2)CC1	5.03
O=C(NC1CC1)[C@H]1C[C@@H]2CCN(CCc3ccccc3)C[C@H]2O1	44.4
CN(C)C(=O)c1cnc2n1CCN(Cc1ccsc1)C2	3.11
CNc1nc(C2CCCN(C(=O)C(C)C)C2)nc2c1CN(C)CC2 (centres undefined)	12.3
COCCn1ccc(=O)c(OCC(=O)Nc2ccc(OC)cc2)c1C	-35.1
COC(=O)c1ccc(C(=O)NCc2nn(C)c3c2COCC3)cc1	6
Cc1n[nH]cc1CNCc1ccnc(OCC(F)(F)F)c1	28.5
CC(=O)N1N=C(c2cccs2)OC1C(=O)NCCc1cccc(Cl)c1 (centres undefined)	25.3
CCC(O)CN1CCN(C(=O)c2cc3ccccc3n2CC)CC1 (centres undefined)	1.75
COc1ccc(C(=O)C2CCCN(Cc3cnn(C)c3C)C2)c(OC)c1 (centres undefined)	14.3
O=C(O)c1ccccc1CN1CCCC(Cc2ccn[nH]2)C1 (centres undefined)	7.721
Cc1nc2n(n1)CC(Nc1ccnc(-c3ccccc3)n1)CC2 (centres undefined)	-5.1
Fc1cccc(-n2nc(C3CC3)nc2CCn2cnnn2)c1	24.8
CN(c1ccccc1)c1ccc(CC2CCCN(CCO)C2)nn1 (centres undefined)	16.5
CNC(=O)[C@@H](c1ccccc1)N1CCC[C@H]1C(=O)NCc1cccnc1	-1.12

From ChEMBL document CHEMBL4513216, “Probing the Open Global Health Chemical Diversity Library for Multistage-Active Starting Points for Next-Generation Antimalarials” (ACS Infect Dis, 2020)
